Measured values published in PubChem BioAssay (Tox21).
Records with an inconclusive call do not appear. Where a call stands in place of a potency, no number is given. Unmarked numbers belong to inactive results. Calls of active or inactive are those of the source. Unless noted, calls come from the whole dose curve; as a rule, active = well fitted curve in the direction sought with a large enough effect in the repeat runs; inconclusive = weak or mixed curves; inactive = no such curve, though single readings can be large; an effect the other way counts as inactive or inconclusive.

Legend:
[1] = qHTS assay to identify small molecule agonists of the peroxisome proliferator-activated receptor delta (PPARd) signaling pathway - cell viability counter screen (AID 743211); note: nearly all actives have a fitted effect of over 55% in size; note: potency is the fitted concentration of half-maximal effect
Outline: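 Viability of GeneBLAzer PPARd UAS-bla HEK293H cells was assessed after 17 h compound incubation at 37C, using CellTiter-Glo reagent added after the reporter read and luminescence recorded 30 min later.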

[2] = target: Peroxisome proliferator-activated receptor delta (Homo sapiens) (UniProt Q03181); assay: qHTS assay to identify small molecule agonists of the peroxisome proliferator-activated receptor delta (PPARd) signaling pathway (AID 743212; calls by dose curve; note: potency is the fitted concentration of half-maximal effect)
Outline: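 A PPARd-bla HEK293H line with beta-lactamase under an Upstream Activator Sequence is treated with compounds at 37 C. Substrate loading for 2 h at room temperature precedes the fluorescence measurement.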

[3] = qHTS assay to identify small molecule antagonists of the peroxisome proliferator-activated receptor delta (PPARd) signaling pathway - cell viability counter screen (AID 743213); note: nearly all actives have a fitted effect of over 50% in size; note: potency is the fitted concentration of half-maximal effect
Outline: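 Viability counter-screen, qHTS format: PPARd-bla HEK293H, L165041 300 nM final, 17 h compound exposure at 37 C, CellTiter-Glo luminescence after 30 min RT.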

[4] = target: Peroxisome proliferator-activated receptor delta (Homo sapiens) (UniProt Q03181); assay: qHTS assay to identify small molecule antagonists of the peroxisome proliferator-activated receptor delta (PPARd) signaling pathway (AID 743215; active = well fitted inhibition curve with a large enough effect in the signal ratio in the repeat runs, not every such curve was filed as active; the % refers to the signal ratio;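 note: cells stimulated with agonist L165041 at 300 nM final during compound exposure; series mostly up to about 62 µM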)
Outline: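 HEK293H UAS-bla, PPARd; agonist L165041 300 nM final with cpd in DMSO; 37 C 17 h; FRET substrate, RT 2 h; fluorescence intensity.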

[5] = target: Bile acid receptor (Homo sapiens) (UniProt Q96RI1); assay: qHTS assay to identify small molecule antagonists of the farnesoid-X-receptor (FXR) signaling pathway (AID 743217; active = well fitted inhibition curve with a large enough effect in the signal ratio in the repeat runs, not every such curve was filed as active; the % refers to the signal ratio)
Outline: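 GeneBLAzer FXR-UAS-bla HEK 293T, CDCA-stimulated (50 uM final). Compound treatment 16 h, 37 °C. Detection: beta-lactamase cleavage of B/G FRET substrate, fluorescence.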

[6] = qHTS assay to identify small molecule agonists of the farnesoid-X-receptor (FXR) signaling pathway - cell viability counter screen (AID 743218); note: nearly all actives have a fitted effect of over 45% in size; note: potency is the fitted concentration of half-maximal effect
Outline: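 Parallel cytotoxicity test: compound-treated (16 h, 37 C) HEK 293T FXR-bla reporter cells were lysed with CellTiter-Glo and luminescence recorded.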

[7] = target: Bile acid receptor (Homo sapiens) (UniProt Q96RI1); assay: qHTS assay to identify small molecule agonists of the farnesoid-X-receptor (FXR) signaling pathway (AID 743220; active = well fitted activation curve with a large enough effect in the signal ratio in the repeat runs, not every such curve was filed as active; the % refers to the signal ratio)
Outline: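 Beta-lactamase reporter under UAS control in GeneBLAzer FXR HEK 293T cells (5000/well) measured with LiveBLAzer FRET substrate after 2 h at room temperature. Compound exposure lasted 16 h at 37C.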

[8] = qHTS assay to identify small molecule antagonists of the farnesoid-X-receptor (FXR) signaling pathway - cell viability counter screen (AID 743221; active = well fitted cell-killing curve with a large enough effect in the repeat runs, not every such curve was filed as active; note: nearly all actives have a fitted effect of over 50% in size; note: potency is the fitted concentration of half-maximal effect)
Outline: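 Quantitative HTS of the Tox21 10K library run in parallel with the beta-lactamase reporter read. HEK 293T cells carrying a UAS-driven bla reporter got compound and 50 uM CDCA (final) for 16 h; ATP-based luminescence followed.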

[9] = target: Vitamin D3 receptor (Homo sapiens) (UniProt P11473); assay: qHTS assay to identify small molecule agonists of the vitamin D receptor (VDR) signaling pathway (AID 743222; calls by dose curve)
Outline: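 In VDR-bla cells, compound-induced beta-lactamase expression is quantified by FRET substrate fluorescence. Treatment lasts 16 h at 37C; substrate develops 2 h at room temperature.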

[10] = target: Vitamin D3 receptor (Homo sapiens) (UniProt P11473); assay: qHTS assay to identify small molecule antagonists of the vitamin D receptor (VDR) signaling pathway (AID 743223; active = well fitted inhibition curve with a large enough effect in the signal ratio in the repeat runs, not every such curve was filed as active; the % refers to the signal ratio)
Outline: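 Fluorescence from LiveBLAzer B/G FRET substrate, read after 2 h at room temperature, reflects beta-lactamase reporter activity in VDR-bla cells treated 16 h at 37C with compounds and agonist 1alpha,25-dihydroxyvitamin D3 (3 nM final).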

[11] = qHTS assay to identify small molecule agonists of the vitamin D receptor (VDR) signaling pathway - cell viability counter screen (AID 743224); note: nearly all actives have a fitted effect of over 50% in size; note: potency is the fitted concentration of half-maximal effect
Outline: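 Plated VDR-bla cells (4 h, 37C) received compound, incubated 16 h, then LiveBLAzer substrate 2 h RT; CellTiter-Glo added afterwards, luminescence read at 30 min.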

[12] = qHTS assay to identify small molecule antagonists of the vitamin D receptor (VDR) signaling pathway - cell viability counter screen (AID 743225); note: nearly all actives have a fitted effect of over 50% in size
Outline: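 Cells (VDR-UAS-bla HEK 293T) are plated, rested 4 h at 37C, dosed with compound and 3 nM final 1-alpha,25-dihydroxy vitamin D3, and incubated 16 h. Viability is taken from CellTiter-Glo luminescence in the reporter wells.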

[13] = qHTS assay to identify small molecule agonists of the NFkB signaling pathway (AID 1159509; active = well fitted curve in the direction sought with a large enough effect in the signal ratio in the repeat runs, not every such curve was filed as active; the % refers to the signal ratio; note: series mostly up to about 61 µM)
Outline: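 ME-180 NFkB-bla, 2,000 cells/well, overnight plating; cpd pinned in DMSO, 5 h 37 C; B/G FRET substrate 1.5 h RT; ex 405, em 460/530 nm.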

[14] = qHTS assay to identify small molecule agonists of the NFkB signaling pathway - cell viability counter screen (AID 1159515; calls by dose curve; note: nearly all actives have a fitted effect of over 55% in size; note: potency is the fitted concentration of half-maximal effect)
Outline: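 Using the same wells as the NFkB reporter read, ME-180 NFkB-bla cells given compounds for 5 hr were assessed for viability via CellTiter-Glo, with luminescence taken after a 30 min room-temperature incubation.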

[15] = qHTS assay to identify small molecule antagonists of the retinoid-related orphan receptor gamma (ROR-gamma) signaling pathway - cell viability counter screen (AID 1159520); note: nearly all actives have a fitted effect of over 50% in size; note: potency is the fitted concentration of half-maximal effect
Outline: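 Tet-on ROR gamma CHO cells (1,000/well) were plated 4 hr, given compounds in DMSO for 2 hr at 37 C, then induced with 1 uM final doxycycline for 16 hr. Viability was read as ATP by CellTiter-Glo luminescence after 30 min.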

[16] = target: Nuclear receptor ROR-gamma (Homo sapiens) (UniProt P51449); assay: qHTS assay to identify small molecule antagonists of the retinoid-related orphan receptor gamma (ROR-gamma) signaling pathway (AID 1159521)
Outline: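 RORγ antagonism is scored from reduced reporter luminescence in Tet-on CHO cells. Induction used 1 uM final doxycycline hyclate for 16 h at 37 C, following a 2 h compound exposure.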

[17] = qHTS assay to identify small molecule agonists of the AP-1 signaling pathway - cell viability counter screen (AID 1159525; calls by dose curve; note: nearly all actives have a fitted effect of over 55% in size)
Outline: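 ME-180 AP-1-bla, 2500 cells/well, Opti-MEM + 0.5% dialyzed FBS; overnight 37 °C; cpd 15-pt titration, 5 h 37 °C; CellTiter-Glo 30 min RT; luminescence read; normalised to TOAB and DMSO controls.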

[18] = qHTS assay to identify small molecule agonists of the AP-1 signaling pathway (AID 1159526; calls by dose curve)
[19] = qHTS assay to identify small molecule agonists of the endoplasmic reticulum stress response signaling pathway - cell viability counter screen (AID 1159517; calls by dose curve)
Outline: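 CellTiter-Glo was added to wells already read for beta-lactamase FRET, and luminescence was recorded 30 min later. Cells: ESRE-bla HeLa, 1,500 per well, compound exposure 5 hr at 37 C.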

Sequence of Bile acid receptor (Homo sapiens) (Q96RI1 whole entry, looked up): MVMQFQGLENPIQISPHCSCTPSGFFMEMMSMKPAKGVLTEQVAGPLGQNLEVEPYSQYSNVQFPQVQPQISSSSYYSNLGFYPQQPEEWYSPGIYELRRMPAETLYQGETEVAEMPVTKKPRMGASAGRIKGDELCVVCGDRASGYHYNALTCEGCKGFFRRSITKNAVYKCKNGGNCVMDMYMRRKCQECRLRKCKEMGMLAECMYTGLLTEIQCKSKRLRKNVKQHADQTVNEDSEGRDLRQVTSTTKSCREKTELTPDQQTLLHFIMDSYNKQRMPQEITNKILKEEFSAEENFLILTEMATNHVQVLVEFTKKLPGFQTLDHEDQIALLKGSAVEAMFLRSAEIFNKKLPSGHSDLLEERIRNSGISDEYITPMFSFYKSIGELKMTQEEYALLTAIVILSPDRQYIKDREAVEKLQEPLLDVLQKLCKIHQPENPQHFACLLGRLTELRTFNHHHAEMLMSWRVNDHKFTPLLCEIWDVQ
Sequence of Peroxisome proliferator-activated receptor delta (Homo sapiens) (Q03181 whole entry, looked up): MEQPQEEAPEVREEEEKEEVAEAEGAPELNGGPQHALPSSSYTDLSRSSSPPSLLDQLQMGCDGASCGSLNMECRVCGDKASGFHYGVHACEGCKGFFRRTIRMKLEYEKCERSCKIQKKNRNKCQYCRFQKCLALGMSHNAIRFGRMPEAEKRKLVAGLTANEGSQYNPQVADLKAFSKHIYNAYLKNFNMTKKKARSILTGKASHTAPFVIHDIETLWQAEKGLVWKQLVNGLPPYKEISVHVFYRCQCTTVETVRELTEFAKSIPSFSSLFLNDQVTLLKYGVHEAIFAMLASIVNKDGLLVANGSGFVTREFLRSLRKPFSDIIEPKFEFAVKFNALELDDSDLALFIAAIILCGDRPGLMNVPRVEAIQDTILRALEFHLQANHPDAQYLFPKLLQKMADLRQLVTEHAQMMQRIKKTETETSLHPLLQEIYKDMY
Sequence of Vitamin D3 receptor (Homo sapiens) (P11473 whole entry, looked up): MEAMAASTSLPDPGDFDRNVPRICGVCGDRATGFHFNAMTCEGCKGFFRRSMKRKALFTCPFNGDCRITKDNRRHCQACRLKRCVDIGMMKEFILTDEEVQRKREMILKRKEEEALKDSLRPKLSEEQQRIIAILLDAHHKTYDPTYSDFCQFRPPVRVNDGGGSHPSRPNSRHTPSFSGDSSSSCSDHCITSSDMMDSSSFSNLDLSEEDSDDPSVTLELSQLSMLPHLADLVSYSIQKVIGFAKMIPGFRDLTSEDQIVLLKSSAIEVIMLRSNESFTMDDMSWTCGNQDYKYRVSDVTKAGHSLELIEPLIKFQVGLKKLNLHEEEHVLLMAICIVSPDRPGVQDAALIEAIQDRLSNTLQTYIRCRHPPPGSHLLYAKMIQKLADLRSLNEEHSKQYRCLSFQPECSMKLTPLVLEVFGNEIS

SMILES	Potency [1]	Potency [2]	Potency [3]	Potency [4]	Potency [5]	Potency [6]	Potency [7]	Potency [8]	Potency [9]	Potency [10]	Potency [11]	Potency [12]	Potency [13]	Potency [14]	Potency [15]	Potency [16]	Potency [17]	Potency [18]	Potency [19]
Cc1ccccc1S	inactive	inactive	inactive	inactive	inactive	inactive	inactive	inactive	inactive	inactive	inactive	inactive	inactive	inactive	inactive	inactive	inactive	inactive	–
CC(=O)Oc1ccc([N+](=O)[O-])cc1CCl	inactive	inactive	inactive	inactive	inactive	–	inactive	inactive	–	–	inactive	inactive	inactive	inactive	–	inactive	inactive	inactive	inactive
Oc1cccc(O)c1O	inactive	–	–	inactive	–	inactive	–	inactive	inactive	inactive	inactive	–	inactive	inactive	–	–	inactive	–	inactive
O=C1c2ccccc2C(=O)c2c(O)c(O)cc(O)c21	inactive	inactive	inactive	inactive	inactive	inactive	inactive	inactive	inactive	inactive	inactive	inactive	inactive	inactive	–	inactive	inactive	inactive	inactive
O=c1cc(-c2ccccc2)oc2ccc3ccccc3c12	17.4 µM (active)	–	13.8 µM (active)	inactive	–	8.71 µM (active)	–	19.5 µM (active)	inactive	–	19.5 µM (active)	–	inactive	54.9 µM (active)	27.3 µM (active)	inactive	–	–	–
O=C1Cc2cc(Cl)ccc2N1	inactive	inactive	inactive	–	–	inactive	–	inactive	inactive	inactive	inactive	inactive	inactive	inactive	inactive	inactive	–	inactive	–
CC1(C)[C@H](C(=O)O)N2C(=O)C[C@H]2S1(=O)=O	inactive	–	inactive	–	–	inactive	inactive	inactive	inactive	–	inactive	–	inactive	inactive	inactive	–	–	–	inactive
CCCCCCCCOc1ccc(C(=O)O)cc1	inactive	7.67 µM (active)	inactive	inactive	inactive	inactive	–	inactive	–	inactive	inactive	inactive	inactive	inactive	inactive	–	inactive	inactive	–
CCCCCCCCN	inactive	inactive	inactive	inactive	–	inactive	–	inactive	inactive	inactive	inactive	inactive	inactive	inactive	inactive	inactive	inactive	inactive	–
